PubChem BioAssay
Calls of active or inactive are those of the source. Unless noted, no rule for the calls is given here.

What was measured:
[1] = tested on: Wnt5a (protein binding on small-molecule microarray); assay: small molecules binding Wnt5a protein – biophysical, small-molecule microarray, 635/667 nm fluorescence, primary screen (AID 1142); conditions: 635 nm fluorescence, higher = more signal;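 also: fluorescence read at 667 nm with signal to noise per printed feature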
[2] = ATP-based viability of Huh7 replicon cells – cell-based, CellTiter-Glo luminescence, basal, 48 h, cytotoxicity control for HCV replication inhibitor project, primary screen (AID 1143); conditions: higher = more signal, called active from +8 up or from −8 down;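 also: Huh7 hepatoma cells carrying a hepatitis C replication reporter with no stimulus; test concentration not given here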
[3] = Pseudomonas biofilm growth suppression – PAO1 strain, BacTiter-Glo luminescence, LB-PBS, primary screen (AID 1144); conditions: P. aeruginosa PAO1 biofilm, 12 h, higher = more signal
[4] = basal CRE-LacZ reporter activity in PC12 – cell-based, unstimulated, primary screen (AID 1145); conditions: no forskolin, luminescence, 4.5 h, higher = more signal, called active from +8 up or from −8 down
[5] = forskolin-driven CRE-LacZ activity in PC12 – cell-based, CRE-LacZ reporter, forskolin-stimulated, primary screen (AID 1146); conditions: luminescence, 4.5 h, higher = more signal, called active from +8 up or from −8 down;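 also: PC12 cells with 6xCRE LacZ reporter stimulated by forskolin 10 µM; beta-galactosidase reporter signal reflecting CREB driven transcription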
[6] = target: Streptavidin (Streptomyces avidinii) (UniProt P22629); assay: compounds binding control protein streptavidin – biophysical, small-molecule microarray, 635/667 nm fluorescence, artefact control for SMM compound annotation, primary screen (AID 1147); conditions: higher = more signal;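 also: signal reflects streptavidin binding to arrayed compounds as a control protein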
Chain of Streptavidin (Streptomyces avidinii) (P22629 whole entry, looked up): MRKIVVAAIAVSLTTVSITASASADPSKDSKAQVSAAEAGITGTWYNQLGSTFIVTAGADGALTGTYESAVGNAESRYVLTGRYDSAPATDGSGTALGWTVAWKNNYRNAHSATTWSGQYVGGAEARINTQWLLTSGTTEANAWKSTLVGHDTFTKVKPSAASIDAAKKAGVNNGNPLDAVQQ

[7] = probe aInhba binding on compound microarray – biochemical, small-molecule microarray, 635/667 nm fluorescence, primary screen (AID 1148); conditions: higher = more signal;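 also: score merges 667nm spot fluorescence with signal-to-noise for antibody binding to printed compounds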
Torsin-1A (Homo sapiens) [8] = target: Torsin-1A (Homo sapiens) (UniProt O14656); assay: TOR1A wild-type binding on microarray – cell lysate, small-molecule microarray, lysate, 635/667 nm, primary screen (AID 1149); conditions: COS7 hTOR1A-WT lysate, 635 nm fluorescence, higher = more signal
Chain of Torsin-1A (Homo sapiens) (O14656 whole entry, looked up): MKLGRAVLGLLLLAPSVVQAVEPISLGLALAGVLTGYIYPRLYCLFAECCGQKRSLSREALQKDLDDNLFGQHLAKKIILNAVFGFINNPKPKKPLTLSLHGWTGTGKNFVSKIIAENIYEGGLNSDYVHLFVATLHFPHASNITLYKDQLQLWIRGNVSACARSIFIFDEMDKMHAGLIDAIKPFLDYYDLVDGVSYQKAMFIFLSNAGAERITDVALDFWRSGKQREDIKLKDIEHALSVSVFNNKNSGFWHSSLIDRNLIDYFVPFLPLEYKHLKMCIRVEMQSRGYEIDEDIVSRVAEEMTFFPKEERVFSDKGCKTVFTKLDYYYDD

Torsin-1A (Homo sapiens) [9] = target: Torsin-1A (Homo sapiens) (UniProt O14656); assay: torsin A mutant lysate binding on microarrays – cell lysate, small-molecule microarray, COS7 lysate, 635/667 nm fluorescence, primary screen (AID 1150); conditions: COS7 hTOR1A mutant lysate, 635 nm fluorescence, higher = more signal;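 also: score pools 667 nm emission and signal to noise measuring lysate protein binding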
[10] = tested on: Sonic hedgehog protein (Shh); assay: Sonic hedgehog microarray binding compounds – biochemical, small-molecule microarray, 635/667 nm fluorescence, primary screen (AID 1151); conditions: 635 nm fluorescence, higher = more signal;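 also: Shh protein binding to compounds spotted on small-molecule microarray slides; score combines spot fluorescence intensity with signal-to-noise across triplicate slides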

SMILES | composite z-score [1] | z-score [2] | z-score [3] | z-score [4] | z-score [5] | composite z-score [6] | composite z-score [7] | composite z-score (Torsin-1A (Homo sapiens) [8]) | composite z-score (Torsin-1A (Homo sapiens) [9]) | composite z-score [10]
COCC(=C=CC[C@H](O)c1ccc(OCCO)cc1)C[C@H](O)c1cc(Cl)cc(Cl)c1O | 0.635 | -7.94 (inactive) | -0.984 (inactive) | 11.1 (active) | 0.96 (inactive) | 0.169 | 0.0849 | 1.06 | 0.3 | 2.26
CN(C)CCCNC(=O)[C@@]1(Cc2ccccc2I)c2ccccc2C(=O)N(Cc2ccccc2C(F)(F)F)[C@H]1c1ccc(CO)cc1 | -0.753 | -5.77 (inactive) | -0.233 (inactive) | 0.351 (inactive) | -0.742 (inactive) | 0.154 | -0.162 | -1.08 | 0.135 | -0.678
C=CCC(OC(C)=O)[C@@H]1[C@@H](N(Cc2ccc(-c3cccc(C(F)(F)F)c3)o2)C(=O)c2ccc(C)cc2)c2cc(OCCCO)ccc2N1C(=O)c1ccc(-c2ccccc2)cc1 (stereo not given in full) | 0.0167 | 0.224 (inactive) | -0.747 (inactive) | -0.463 (inactive) | -0.183 (inactive) | 0.535 | 0.0154 | -0.245 | -0.141 | 1.32
C[C@]1(C(=O)NCc2ccccc2)c2ccccc2C(=O)N(Cc2cc(F)cc(C(F)(F)F)c2)[C@H]1c1ccc(CO)cc1 | -0.0261 | -1.8 (inactive) | -0.255 (inactive) | 0.0909 (inactive) | -0.323 (inactive) | -0.859 | 0.13 | -0.956 | -1.47 | -0.436
CCCCCN1CC=CC23O[C@@H]4/C=C\CCCOC(=O)C4[C@H]2C(=O)N(CCCCCCO)[C@@H]3C1=O (stereo not given in full) | -0.686 | -1.95 (inactive) | -2.51 (inactive) | -1.44 (inactive) | -0.43 (inactive) | -1.21 | -0.128 | 0.61 | 0.474 | 0.124
COCCOC(=O)N1C(=O)[C@@]2(c3ccccc31)[C@H](c1ccc(O)cc1)N1[C@H](c3ccccc3)[C@H](c3ccccc3)OC(=O)[C@H]1[C@@H]2C(=O)N1CCc2cc(OC)c(OC)cc2C1 | 0.633 | -3.64 (inactive) | -1.29 (inactive) | 0.0776 (inactive) | -0.654 (inactive) | -0.162 | 0.223 | 0.419 | 0.697 | 2.1
COc1ccc([Si](C)(C)[C@@H]2[C@@H](CC(=O)N(CCO)Cc3ccccc3)O[C@]3(C(=O)N(C)c4ccccc43)[C@H]2C)cc1 | 0.205 | -4.28 (inactive) | -0.054 (inactive) | 11.9 (active) | 1.37 (inactive) | 0.92 | 0.218 | 0.089 | 0.152 | 1.74
O=C1OCCC=C[C@H]2OC34C=CCN(Cc5ccccc5)C(=O)[C@H]3N(CCCCCCO)C(=O)[C@@H]4C12 (stereo not given in full) | -0.751 | 0.404 (inactive) | -0.616 (inactive) | -0.761 (inactive) | -0.395 (inactive) | -0.887 | -0.441 | -1.92 | -1.4 | 0.628
O=C(OCCF)C1=CCC(c2cccc(Cl)c2)O1 (stereo not given) | 0.236 | -2.33 (inactive) | -0.0826 (inactive) | -0.0137 (inactive) | 0.351 (inactive) | 0.112 | -0.0468 | 1.09 | 2.19 | 0.299
CN(C)CCCCCCNC(=O)[C@H]1C[C@H]2C(=O)N[C@@H](CCCCN)C(=O)N2[C@H]1c1ccc(O)cc1 | 1.79 | 0.253 (inactive) | -0.26 (inactive) | 0.0124 (inactive) | 0.737 (inactive) | 2.68 | 1.39 | 3.35 | 3.24 | 2.05
COc1cccc(C(=O)O[C@H]2CC[C@]3(C)C4=C(CCC3C2(C)C)[C@]2(C)CC[C@H]([C@H](C)CCCC(C)C)[C@@]2(C)CC4)c1 (stereo not given in full) | 0.0406 | -1 (inactive) | -1.11 (inactive) | 1.21 (inactive) | -0.687 (inactive) | 0.184 | -0.157 | 0.637 | 0.216 | 0.425
CN(C)CCCCNC(=O)[C@H]1C[C@H]2C(=O)N[C@@H](Cc3ccccc3)C(=O)N2[C@H]1c1ccc(O)cc1 | 0.335 | -2.14 (inactive) | -1.49 (inactive) | -1.9 (inactive) | -0.32 (inactive) | 1.34 | -0.128 | 1.87 | 0.734 | 2.09
O=C1C=CC(=O)[C@@H]2CC(COc3ccccc3)=C3[C@@H](CCc4ccccc4)OB(O)C[C@@H]3[C@H]12 | 0.135 | -2.77 (inactive) | 0.452 (inactive) | 4.76 (inactive) | 4.47 (inactive) | -0.132 | -0.231 | -0.386 | -0.0222 | 1.3
[N-]=[N+]=NCc1ccccc1C[C@]1(C(=O)O)N=C(c2ccc(OCCCO)cc2)O[C@H]1c1ccccc1 | 0.0352 | -0.881 (inactive) | -0.556 (inactive) | -0.79 (inactive) | 2.11 (inactive) | 0.807 | 0.0566 | 1.8 | 1.99 | -0.474
O=C1N(CCS(=O)(=O)c2ccccc2)Cc2ccccc2C[C@]12N=C(c1ccc(OCCCO)cc1)O[C@@H]2c1ccccc1 | 0.775 | -3.53 (inactive) | 0.81 (inactive) | 0.0686 (inactive) | -1.48 (inactive) | 0.196 | 0.537 | 0.916 | 1.02 | 1.51
CCN(CC)c1ccc(N2CC=CC34O[C@@H]5C=CCCOC(=O)C5[C@H]3C(=O)N(CCCCCO)[C@@H]4C2=O)cc1 (stereo not given in full) | 0.0385 | -0.484 (inactive) | -0.947 (inactive) | 0.593 (inactive) | -0.686 (inactive) | -0.45 | 0.0173 | 0.846 | 0.307 | 0.16
CC(C)NC(=O)[C@@]1(Cc2ccccc2I)c2ccccc2C(=O)N(Cc2ccccc2)[C@H]1c1ccc(CO)cc1 | 0.107 | -2.05 (inactive) | -0.549 (inactive) | -0.231 (inactive) | 0.0359 (inactive) | 0.0632 | 0.817 | 0.484 | -0.181 | 1.39
CCCN1C(=O)[C@]2(COC(c3ccc(OCCCO)cc3)=N2)Cc2ccccc21 | 0.526 | -1.62 (inactive) | 0.786 (inactive) | 0.913 (inactive) | -1.39 (inactive) | 0.0066 | 0.0756 | 0.416 | 0.01 | 0.184
CC(C)C[C@@H]1NC(=O)[C@H]2C[C@@H](C(=O)NCCCCCCNC(=O)CS)[C@@H](c3cccc(OCCO)c3)N2C1=O | 1.35 | 0.263 (inactive) | -0.436 (inactive) | -1.49 (inactive) | -1.47 (inactive) | 0.357 | 0.0574 | 1.53 | 1.67 | 2.13
COCCOC(=O)N1C(=O)[C@@]2(c3cc(C#CCC(C(=O)OC)C(=O)OC)ccc31)[C@H](C(=O)N1CCN(c3ncccn3)CC1)[C@H]1C(=O)O[C@H](c3ccccc3)[C@H](c3ccccc3)N1[C@@H]2c1ccc(OCCO)cc1 | 0.148 | -3.18 (inactive) | -1.66 (inactive) | -1.83 (inactive) | -1.08 (inactive) | 0.392 | -0.0221 | 0.2 | 0.542 | 1.3
CC(C)CNC(=O)[C@@]1(c2ccc([N+](=O)[O-])cc2)CC(=O)N(CC23CC4CC(CC(C4)C2)C3)[C@@H]1c1ccc(CO)cc1 | 0.239 | -4.7 (inactive) | 0.677 (inactive) | -0.0888 (inactive) | -1.32 (inactive) | -0.256 | -0.0442 | 1.16 | 0.395 | 1.04
